Results on 107 compounds are retold here after PubChem BioAssay AID488 (PCMD, 2006).

About 40 (0.06%) of roughly 62,000 compounds were called active. For the sample, actives were picked, then their nearest neighbours and some compounds at random. Values without a mark were called inactive. No stated cut-off is given here; in the data, active means inhibition above about 22% (passing the limit was not always enough); inconclusive means no clear call, values can overlap the other calls.

The target in the test is Cathepsin B (Homo sapiens) (UniProt P07858). Description: human cathepsin B blockade, pooled library – biochemical, compound mixtures, AMC fluorescence, primary screen (AID 488).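 Further: 0% = enzyme without compound and 100% = no enzyme blank.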 Particulars: Purified cathepsin B, AMC dipeptide fluorescence, hits give high values,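 ten-compound pools at 5 µM per compound and 50 µM total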.
As a reminder, the inhibition is the change of the read-out against control, counted positive when it falls. Take `COc1ccc(NC(=O)Nc2cccc3cccnc23)cc1`: the inhibition was 3.29%. Under `CN1CCN(C(=O)C2C3C=CC(C3)C2C(=O)O)CC1` (configuration not stated) stands 5.22%. Regarding `CCC(=O)c1ccc(OCC(O)CN2CCN(c3cccc(C(F)(F)F)c3)CC2)cc1` (configuration not stated), the inhibition was 2.81%. Take `Cc1cc(C)nc(-n2nc(C)cc2NC(=O)c2ccc(Br)o2)n1`: the inhibition is 6.29%. On to `CCN(CC)C(=O)c1sc(NC(=O)c2ccco2)c(C#N)c1C`, for which the inhibition was 7.73%. The same measure for `Cc1cc(-n2nc(C)cc2C)n2ncc(-c3ccccc3)c2n1`: -1.95%; for `O=C(OCc1ccccc1F)c1ccc2c(c1)OCCO2`: 8.22%; for `CC12COC3(C(=O)Nc4ccc(Cl)cn4)CC1CCC32C` (configuration not stated): 2.24%. The same measure for `O=C1CC(c2ccccc2)C(=O)N1c1cccc(O)c1` (configuration not stated): -1.1%; for `O=C(Cn1cc(C(=O)c2cccs2)c2ccccc21)NCc1cccs1`: -1.35%. Under `CCOC(=O)C1=C(C)N=c2s/c(=C\C(=O)OC)c(=O)n2C1c1ccc(OC)cc1` (configuration not stated) stands 4.36%; under `Oc1ccc(-c2csc(Nc3cccnc3)n2)cc1`, 2.75%.

Take `O=C(Cn1cnc2c(cnn2-c2ccc(F)cc2)c1=O)NCCc1ccccc1`: the inhibition is -5.56%. The same measure for `CCCc1nc(N)nc2c1C(=O)CC(C)(C)C2`: 3.17%; for `CCN(C(=O)CSc1ncn[nH]1)c1cccc2ccccc12`: 5.46%. Take `Cn1c(SCC(=O)N2CCOCC2)nnc1-c1ccc(NC(=O)c2ccccc2F)cc1`: the inhibition was -2.64%. Under `Nc1nonc1-c1nc2ccccc2n1Cc1ccc(F)cc1` stands 79.6% (active); under `COCC(=O)Nc1nnc(COc2ccccc2)s1`, -8.97%; under `CC(C)c1ccc(NS(=O)(=O)c2cn(C)c(=O)n(C)c2=O)cc1`, 3.38%. The same measure for `O=C(CC1Nc2ccccc2NC1=O)Nc1ccccc1` (configuration not stated): 2.4%. For `CC1CCCN(Cc2nc3c(c(=O)n(C)c(=O)n3C)n2Cc2cccc3ccccc23)C1` (configuration not stated), the inhibition was 1.14%. For the compound `Cn1cccc1Cc1nnc(SCC(=O)NCCc2ccccc2)n1-c1ccc(F)cc1`, the inhibition is 4.42%. For `CCOc1ccc2[nH]c(=O)c(CN(Cc3nnnn3Cc3ccccc3)CC3CCCO3)cc2c1` (configuration not stated), the inhibition was 3.02%. The same measure for `CCOc1ccc(N=C2SC(C(=O)O)CC(=O)N2C)cc1` (configuration not stated): -1.85%.

As for `CC(C)(C)NC(=O)NC(=O)COC(=O)Cn1c(C(F)(F)F)nc2ccccc21`, the inhibition is 0.995%. `CCOc1ccc(CC(=O)Nc2ccc(S(=O)(=O)Nc3cc(C)on3)cc2)cc1OCC`: the inhibition is 3.38%. The same measure for `COC(=O)COc1ccc(S(=O)(=O)Nc2ccc(NC(C)=O)cc2)cc1`: 0.2%; for `COc1ccc(-c2nc(CS(=O)CC(=O)N3CCc4ccccc4C3)c(C)o2)cc1` (configuration not stated): 4.29%. In the case of `Cc1ccc(C(C(=O)NC2CCCC2)N(Cc2ccco2)C(=O)CCC(=O)Nc2ccccn2)cc1` (configuration not stated), the inhibition was 3.21%. The same measure for `CC(C)c1ccc(-c2nn[nH]n2)cc1`: 4.54%; for `O=C(NCCN1C(=O)C2C3C=CC(C3)C2C1=O)Nc1ccccn1` (configuration not stated): 7.59%; for `O=C(CN1CCOCC1)Nc1c2c(nc3c1CCC3)CCC2`: 0.235%. The same measure for `CCOC(=O)N1CCN(C(=O)c2ccc(S(=O)(=O)c3ccc(C)cc3)c(NC(C)=O)c2)CC1`: 0.155%; for `C=CCN(c1ccc(C(N)=O)cc1)S(C)(=O)=O`: 1.82%; for `COc1ccc2c(c1)C=CC1(O2)N(CCO)c2ccccc2C1(C)C` (configuration not stated): 2.88%. The same measure for `CCOC(=O)c1c(CN2CCOCC2)n(-c2ccccc2)c2ccc(O)cc12`: 4.31%; for `COc1cccc(NS(=O)(=O)c2ccc3[nH]cc(C(=O)NCCCOC(C)C)c(=O)c3c2)c1`: 5.5%; for `CC(=O)Nc1cc(C(=O)O)ccc1S(=O)(=O)c1ccc(Cl)cc1`: -0.3%.

`Cn1c(=O)c2c(n(Cc3ccccc3)c1=O)NC(=O)C2CC(=O)N1CCc2ccccc2C1` (configuration not stated): the inhibition was 0.76%. Under `O=C(Nc1ccc(Cl)cc1)c1ccsn1` stands -2.12%; under `C=CCn1c(=N)n(CC(O)COc2ccc(OC)cc2)c2ccccc21` (configuration not stated), 4.16%. Under `O=C(NCc1ccco1)c1cc(-c2cccnc2)nc2ccc(Cl)cc12` stands -4.83%. Regarding `Cc1ccc(C(=O)NCC(=O)O)cc1S(=O)(=O)N1CCCCC1`, the inhibition is 1.96%.

As to `Cc1cc(Nc2ccc(Br)cc2F)n2ncnc2n1`, the inhibition was -2.18%.

On to `O=C(CCN1C(=O)C2C3C=CC(C3)C2C1=O)Nc1ccccc1F` (configuration not stated), for which the inhibition is 1.56%. The same measure for `COC(=O)c1ccc(CSc2nncn2C)cc1`: 6.61%; for `CC(=O)c1cc(-c2ccccc2)[nH]c1N1CCCC1`: 2.3%. On to `CSCCC(NC(=O)c1ccc(=O)n(C)n1)c1nc2ccccc2[nH]1` (configuration not stated), for which the inhibition is -2.06%.

As for `CCN1CCN(c2c(Cl)cccc2NC(=O)c2ccc(Br)o2)CC1`, the inhibition was 5.68%. The same measure for `CC1Cc2cc(/C(O)=C3\C(=O)C(=O)N(CCN4CCOCC4)C3c3ccccc3F)ccc2O1` (configuration not stated): 3.23%. Under `COC(=O)c1cc(OC)c(OC)cc1NC(=O)C1CCCO1` (configuration not stated) stands -0.18%; under `CC(C)C[C@H](NC(=O)[C@@H]1O[C@H]1C(=O)O)C(=O)NCCCCN=C(N)N`, 99.7% (active); under `O=C(NCc1ccc(Cl)c(Cl)c1)c1cccnc1`, -2.21%. Take `CCn1c(COc2cccc(OC)c2)nnc1SCC(=O)N1CCOCC1`: the inhibition was 2.62%.

As to `N#CCCn1ncc2ccccc21`, the inhibition is -3.63%. Consider `O=C1NC(Nc2nc3ccccc3s2)(C(F)(F)F)C(=O)N1C1CCCCC1` (configuration not stated), for which the inhibition was 1.35%. Turning to `CCCC(=O)C1=C(N(C)c2ccccc2)CC(C)(C)C(C(=O)OC)C1=O` (configuration not stated), the inhibition was 6.7%. The same measure for `NC(=O)CSC1=Nc2ccccc2C2=NC(CCC(=O)NCc3ccc(F)cc3)C(=O)N12` (configuration not stated): 0.205%. For `CCOC(=O)N1CCC(C(N)=O)CC1`, the inhibition was 7.54%. For `CCN(CC)P(=O)(/C(Cl)=C\Nc1c(C)n(C)n(-c2ccccc2)c1=O)N(CC)CC`, the inhibition was -1.45%. For `O=C(NCc1cccnc1)c1ccc(CS(=O)(=O)c2ccc(Br)cc2)o1`, the inhibition was 3.93%. Under `Cc1ccc(-c2noc(-c3ccccc3C(=O)NCC3CCCO3)n2)cc1` (configuration not stated) stands -4.67%; under `Cc1noc(C)c1S(=O)(=O)Nc1ccc(C(=O)O)cc1`, 5.64%. Under `Cc1ccc(C)c(S(=O)(=O)n2cnc3ccccc32)c1` stands -4.15%. On to `CC1=CC(C)(C)N(C(=O)CSc2nnc(-c3ccccc3)o2)c2ccc(C)cc21`, for which the inhibition was 1.93%. On to `CN1CCN(CC(=O)C23CC4CC(CC(C4)C2)C3)CC1`, for which the inhibition is -16%.

Take `COCCCN(C(=O)Cn1ncc2c(=O)oc3ccc(C)cc3c21)C(C)c1ccncc1` (configuration not stated): the inhibition is 1.95%. The same measure for `c1ccc2[nH]c(-c3nc4ccccc4[nH]3)nc2c1`: -5.47%; for `COc1ccccc1C(=O)C(O)c1ccccc1OC` (configuration not stated): 1.43%; for `CSC1=N/C(=C\C=C\c2cccs2)C(=O)S1`: 9%. Under `Cc1ccccc1S(=O)(=O)Cc1ccc(C(=O)NCCN2CCCCC2C)o1` (configuration not stated) stands 3.67%; under `Cc1ccc(N2CCN(S(=O)(=O)c3ccc(F)cc3)CC2)c(C)c1`, -2.33%. Turning to `CCC1CCCCN1CCNC(=O)c1[nH]c(C)c(C(C)=O)c1C` (configuration not stated), the inhibition was 4.44%. Under `COc1nc(NCc2ccc(Cl)cc2)nc(OC)n1` stands 6.46%; under `COC(=O)C1=C(N)Oc2cc(C)oc(=O)c2C1c1cccnc1` (configuration not stated), 1.64%; under `Cc1cc(NC(=O)COn2nnc3ccccc32)no1`, 1.15%. The same measure for `CCN(CC)S(=O)(=O)c1ccc2nc(COC(=O)c3n[nH]c4ccccc34)[nH]c2c1`: 3.42%. Regarding `CC(C)(C)Nc1c(N)c(=O)oc2ccccc12`, the inhibition was 1.79%. Under `O=C(NCCN1CCOCC1)c1ccc2c(c1)ncn2C1CCCC1` stands 2.62%; under `C=CCn1c(SCc2cc(C(=O)OC)c(C)o2)nnc1-c1ccncc1`, -5.06%; under `C=CCn1c(N)c(C(=O)OCC(C)C)c2nc3ccccc3nc21`, -4.76%. The same measure for `c1csc(-c2cn3c(n2)SCC3)c1`: 0.03%; for `Cc1nc2cc(S(=O)(=O)C(F)(F)F)ccc2s1`: 1.09%; for `COc1ccccc1-n1cnc2cc(NS(=O)(=O)c3ccccc3)ccc21`: 4.81%. In the case of `Cc1ccc(S(=O)(=O)N(C)CC(=O)N2CCc3ccccc32)cc1`, the inhibition was -2.02%.

Regarding `CCOC(=O)CSc1nnc(CNC(=O)c2cccs2)n1-c1ccccc1`, the inhibition is 3.94%. The same measure for `COc1ccc(S(=O)(=O)N2CCCCC2)cc1Br`: 2.55%; for `CC(=O)c1c(C)[nH]c(C(=O)NCCCN2CCCC2)c1C`: 3.25%; for `Cc1c(C(=O)Nc2ccccc2Cl)oc2ccc(S(=O)(=O)N3CCC4(CC3)OCCO4)cc12`: 6.83%. Under `COc1ccc(OC)c(C(=O)CSc2nnc(-c3cccs3)o2)c1` stands -2.44%; under `COc1ccc(OC)c(CNC(=O)CCc2nc(-c3cccs3)no2)c1`, -0.11%.

Turning to `O=C(Cn1c(-c2cncs2)nc2ccccc21)NC1CCCC1`, the inhibition was 1.92%. The same measure for `CC1CCC(NC(=O)c2ccc(N3CCCC3=O)cc2)CC1` (configuration not stated): -4.06%. Under `CN(CCCC(=O)Nc1nccs1)S(=O)(=O)c1ccc(Cl)cc1` stands 3.83%. Consider `CCOC(=O)Cc1csc(NC(=O)CN(C)S(=O)(=O)c2ccc3c(c2)CCC(=O)N3)n1`, for which the inhibition was 3.69%.

As to `Cc1nnc(SCC(=O)NCc2ccccc2)s1`, the inhibition is -1.96%.

As to `CCOC(=O)COc1ccc(Cl)cc1C1NC(=O)NC(C)=C1C(C)=O` (configuration not stated), the inhibition was -5.4%. For the compound `COCCOC(=O)C1=C(C)N=c2s/c(=C\c3cccs3)c(=O)n2C1c1cccs1` (configuration not stated), the inhibition is 5.37%. Under `COc1cccc(C(CC(=O)NCCN2CCOCC2)NS(=O)(=O)c2ccc(C)cc2)c1OC` (configuration not stated) stands -2.29%. On to `CCOc1c(N2CCCCC2)c(=O)c1=O`, for which the inhibition was -3.57%. The same measure for `Nc1nonc1-c1nc2ccccc2n1CCC(=O)O`: 23.8%; for `COc1ccc(C(CC(=O)O)NC(=O)Cc2ccccc2)cc1` (configuration not stated): -0.455%. On to `O=c1cc(CO)oc(CN2CCC(Cc3ccccc3)CC2)c1O`, for which the inhibition is -2.05%. The same measure for `Cc1ccc(SCCN2C(=O)NC(C)(C)C2=O)cc1`: 3.79%. Under `COc1ccc(NS(=O)(=O)c2ccc(NC(C)=O)cc2)cc1OC` stands 2.73%; under `Cc1cc(Cl)c(S(=O)(=O)NCc2cccnc2)cc1OCC(N)=O`, 7.41%.

In the case of `Cn1c(=O)n(C)c2cc(CNc3ccc(N4CCOCC4)c(C(=O)O)c3)ccc21`, the inhibition was -0.23%.
